Laboratory results as given in PubChem BioAssay AID1159580 (chemical genetic matrix, 2015).
Values joined by “and” are separate entries in the source; they are usually repeats but may differ in a detail not shown here. Identical values can stand only once. The whole screen tested about 5,500 compounds, of which about 2,000 (36%) were called active. Another 18% or so got no clear call; they are omitted. Cut-off read from the data, not from the text of the source: active = normalized growth mostly below about 0.91 (no sharp cut-off); inconclusive = no clear call, values can overlap the other calls; inactive = mostly above about 0.92. The list shows a part of the results.

Assay: chemical genetic growth profiling, strain panel (AID 1159580);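 note: tested at 20 µM; growth read once vehicle control cultures reached saturation at 30 °C; 1 = growth at the plate median or of vehicle wells; lower values mean less growth of the strain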
Settings: S. cerevisiae deletion strains, growth OD

Measured: normalized growth

CN1CCN(C2=Nc3cc(Cl)ccc3Nc3ccccc32)CC1
inactive: locus YAL013W, strain DEP1, stronger effect = lower value 1.02 | locus YAL021C, strain ccr4, stronger effect = lower value 0.991 | locus YAL026C, strain drs2, stronger effect = lower value 0.953 | locus YAL030W, strain snc1, stronger effect = lower value 1.01 | locus YAL040C, strain CLN3, stronger effect = lower value 1.01 | locus YBL061C, strain skt5, stronger effect = lower value 0.968 | locus YBR009C, strain hhf1, stronger effect = lower value 1.01 | locus YBR021W, strain FUR4, stronger effect = lower value 0.979 | locus YBR023C, strain chs3, stronger effect = lower value 0.987 | locus YBR171W, strain sec66, stronger effect = lower value 0.975 | locus YBR229C, strain ROT2, stronger effect = lower value 1.01 | locus YBR231C, strain swc5, stronger effect = lower value 0.988 | locus YBR279W, strain paf1, stronger effect = lower value 0.983 | locus YCL011C, strain gbp2, stronger effect = lower value 0.984 | locus YCL016C, strain dcc1, stronger effect = lower value 0.954 | locus YCL029C, strain bik1, stronger effect = lower value 1.01 | locus YCL061C, strain MRC1 (second series), stronger effect = lower value 1 | locus YCL061C, strain MRC1, stronger effect = lower value 0.984 | locus YCL069W, strain vba3, stronger effect = lower value 0.981 | locus YCR088W, strain abp1, stronger effect = lower value 0.985 | locus YDL005C, strain med2, stronger effect = lower value 0.984 | locus YDL035C, strain GPR1, stronger effect = lower value 1 | locus YDL040C, strain nat1, stronger effect = lower value 1 | locus YDL074C, strain BRE1, stronger effect = lower value 0.935 | locus YDL101C, strain DUN1, stronger effect = lower value 0.996 | locus YDL134C, strain PPH21, stronger effect = lower value 0.991 | locus YDL185W, strain tfp1, stronger effect = lower value 1.01 | locus YDL192W, strain arf1, stronger effect = lower value 1.02 | locus YDR001C, strain nth1, stronger effect = lower value 0.989 | locus YDR069C, strain doa4, stronger effect = lower value 0.968 | locus YDR101C, strain arx1, stronger effect = lower value 1 | locus YDR150W, strain NUM1, stronger effect = lower value 1.01 and 0.991 | locus YDR159W, strain sac3, stronger effect = lower value 0.948 | locus YDR162C, strain NBP2, stronger effect = lower value 0.97 | locus YDR195W, strain ref2 1.04 | locus YDR297W, strain sur2, stronger effect = lower value 0.976 | locus YDR318W, strain mcm21, stronger effect = lower value 1.02 | locus YDR334W, strain swr1, stronger effect = lower value 0.98 | locus YDR335W, strain msn5, stronger effect = lower value 0.977 | locus YDR363W, strain ESC2, stronger effect = lower value 0.884 | locus YDR388W, stronger effect = lower value 1.02 | locus YDR392W, strain spt3, stronger effect = lower value 0.801 | locus YDR502C, strain sam2, stronger effect = lower value 0.994 | locus YEL003W, strain gim4, stronger effect = lower value 0.987 | locus YEL037C, strain rad23, stronger effect = lower value 0.979 | locus YEL061C, strain CIN8 (second series), stronger effect = lower value 0.977 | locus YEL061C, strain CIN8, stronger effect = lower value 1.05 | locus YER002W, strain NOP16, stronger effect = lower value 0.997 | locus YER015W, strain faa2, stronger effect = lower value 0.991 | locus YER016W, strain bim1, stronger effect = lower value 0.966 | locus YER110C, stronger effect = lower value 1.03 | locus YER111C, strain swi4, stronger effect = lower value 0.975 | locus YER155C, strain BEM2, stronger effect = lower value 1.01 | locus YER167W, strain BCK2, stronger effect = lower value 1 | locus YFR010W, strain ubp6, stronger effect = lower value 1.02 | locus YGL078C, strain dbp3, stronger effect = lower value 1.01 | locus YGL086W, strain mad1, stronger effect = lower value 1.02 | locus YGL167C, strain pmr1, stronger effect = lower value 0.989 | locus YGL173C, strain kem1, stronger effect = lower value 0.98 | locus YGL227W, strain vid30, stronger effect = lower value 0.969 | locus YGL240W, strain doc1, stronger effect = lower value 1.03 | locus YGL248W, strain PDE1, stronger effect = lower value 0.99 | locus YGL253W, strain hxk2, stronger effect = lower value 0.982 | locus YGR078C, strain PAC10, stronger effect = lower value 0.975 and 1.01 | locus YGR135W, strain pre9, stronger effect = lower value 0.987 | locus YGR229C, strain SMI1, stronger effect = lower value 0.948 | locus YGR252W, strain gcn5, stronger effect = lower value 0.994 | locus YHR013C, strain ard1, stronger effect = lower value 0.917 | locus YHR027C, strain rpn1, stronger effect = lower value 0.985 | locus YHR030C, strain SLT2, stronger effect = lower value 1.02 and 1.07 | locus YHR079C, strain IRE1 (second series), stronger effect = lower value 1.03 | locus YHR079C, strain IRE1, stronger effect = lower value 1.03 | locus YHR094C, strain hxt1, stronger effect = lower value 1.02 | locus YHR129C, strain ARP1, stronger effect = lower value 1.01 | locus YHR142W, strain chs7, stronger effect = lower value 0.949 | locus YHR200W, strain rpn10, stronger effect = lower value 1.01 | locus YIL066C, strain RNR3, stronger effect = lower value 1.01 | locus YIL073C, strain SPO22, stronger effect = lower value 1.1 | locus YIL125W, strain kgd1, stronger effect = lower value 1.02 | locus YIR030C, strain dcg1, stronger effect = lower value 1.02 | locus YJL092W, strain hpr5, stronger effect = lower value 0.985 | locus YJL095W, strain BCK1 (second series), stronger effect = lower value 0.991 | locus YJL095W, strain BCK1, stronger effect = lower value 0.945 and 1.05 | locus YJL115W, strain asf1, stronger effect = lower value 0.969 | locus YJL129C, strain trk1, stronger effect = lower value 0.969 | locus YJL134W, strain LCB3, stronger effect = lower value 1.01 | locus YJL154C, strain vps35, stronger effect = lower value 0.981 | locus YJL164C, strain tpk1, stronger effect = lower value 0.999 | locus YJL166W, strain qcr8, stronger effect = lower value 1 | locus YJL168C, strain set2, stronger effect = lower value 1.03 | locus YJL187C, strain SWE1 (second series), stronger effect = lower value 1 | locus YJR043C, strain POL32, stronger effect = lower value 1.02
active: locus YDR137W, strain rgp1, stronger effect = lower value 1.15 [resistant] | locus YER155C, strain BEM2 (second series), stronger effect = lower value 0.802
